Experimental data as given in PubChem BioAssay AID1851 (National Center for Advancing Translational Sciences (NCATS), 2009).
The whole screen tested about 16,000 compounds, of which about 5,100 (32%) were called active. Another 25% or so got no clear call; they are omitted. Calls follow the shape of the dose curve; as a rule, active = well fitted curve in the direction sought with a large enough effect; inconclusive = small, poorly fitted or top-dose-only effect, or effect the other way; inactive = no such curve, though single readings can be large or run the other way. This is one part of the list.

Biological target: Cytochrome P450 3A4 (Homo sapiens) (UniProt P08684)
Experiment: Cytochrome panel assay with activity outcomes
Conditions: recombinant CYP, pro-luciferin dealkylation, luminescence, p450-cyp3a4; series mostly up to 57.1 µM
% is scaled to controls: 0 for no effect and ±100 for the full control effect.

Chain of Cytochrome P450 3A4 (Homo sapiens) (P08684 whole entry, looked up): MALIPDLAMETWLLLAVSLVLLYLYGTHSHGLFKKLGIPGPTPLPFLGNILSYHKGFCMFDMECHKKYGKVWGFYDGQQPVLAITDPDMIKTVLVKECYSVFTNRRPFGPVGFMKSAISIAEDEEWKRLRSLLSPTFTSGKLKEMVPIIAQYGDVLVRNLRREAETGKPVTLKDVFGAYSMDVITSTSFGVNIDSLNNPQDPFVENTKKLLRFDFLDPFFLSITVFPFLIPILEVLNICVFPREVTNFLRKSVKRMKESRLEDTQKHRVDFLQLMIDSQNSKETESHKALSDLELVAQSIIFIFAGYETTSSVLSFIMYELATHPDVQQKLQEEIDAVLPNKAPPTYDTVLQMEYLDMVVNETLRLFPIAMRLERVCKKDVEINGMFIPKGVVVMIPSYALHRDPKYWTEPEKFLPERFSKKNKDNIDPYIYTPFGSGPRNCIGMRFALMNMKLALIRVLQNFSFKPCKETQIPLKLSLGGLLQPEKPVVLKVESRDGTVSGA

| SMILES | AC50 | activity, negative = inhibition |
| --- | --- | --- |
| Cc1ccc(-n2cnc(=O)c3cccnc32)cc1 | – | -3.53% [at 2.29 µM] (inactive) |
| COc1ccc(C/C(N)=N/OC(=O)Cc2ccccc2)cc1OC | 3.16 µM (active) | – |
| C[N+](C)(C)CCCCCC[N+](C)(C)C | inactive | – |
| CN1CCN(c2ncncc2-c2ccc(C(=O)N(C)C)cc2)CC1 | 15.8 µM (active) | – |
| CN(C)CCO[C@](C)(c1ccccc1)c1ccccn1 | inactive | – |
| CCOc1[nH]n(-c2ccc(Cl)cc2)c(=O)c1C=Nc1ccc(O)cc1 | inactive | – |
| CCc1ccc(N(C(=O)c2snc(C(N)=O)c2N)C(C(=O)NCCC(C)C)c2c[nH]c3ccccc23)cc1 (stereo not given) | 3.98 µM (active) | – |
| OC[C@@H]1O[C@@H](n2cnc3c(NC4CCCCC4)ncnc32)[C@@H](O)[C@H]1O | inactive | – |
| Clc1ccc2c(c1)C=Nc1c(NCc3ccccc3)ncnc1O2 | inactive | – |
| Nc1ccc(N=Nc2ccc(-c3ccc(O)cc3)cc2)c2ccc(S(=O)(=O)O)cc12 | – | -11.1% [at 11.4 µM] (inactive) |
| COc1cc(CN2CCCCC2)cc2cc(C(=O)O)c(=O)oc12 | – | -36.8% [at 11.4 µM] (inactive) |
| O=C(NC(=S)N(CCCCO)C1CCCCC1)c1sc2ccccc2c1Cl | 3.16 µM (active) | – |
| CCCCN(C(=O)Nc1ccc(OCC)cc1)C1CCN(C(C)=O)CC1 | inactive | – |
| Clc1ccc(-c2nnc(-c3ccccc3)c(N3CCSCC3)n2)cc1 | inactive | – |
| O=C(CSc1nc2ccccc2s1)NNC(=S)Nc1ccc(Br)cc1 | 2.51 µM (active) | – |
| CCNc1ncc2nc(-c3cn(C)c4ccccc34)c(=O)n(Cc3ccc(F)cc3)c2n1 | 15.8 µM (active) | – |
| COC(=O)C(NC(=O)c1ccc(Cl)cc1)(Nc1nc(C)cs1)C(F)(F)F (stereo not given) | 14.1 µM (active) | – |
| CC(C(=O)NC1CCCC1)N(C(=O)c1ccc(-c2ccccc2)[nH]1)c1ccccc1F (stereo not given) | 3.98 µM (active) | – |
| O=C(Nc1cccc(F)c1)N1CC[C@@]2(CCCN(S(=O)(=O)c3ccccc3)C2)C1 | 25.1 µM (active) | – |
| CC[C@H](Cc1c(I)cc(I)c(N)c1I)C(=O)O | – | -23.4% [at 25.6 µM] (inactive) |
| Cc1ccc(/C=N\Nc2nc3ccc(Cl)cc3[nH]2)o1 | 8.91 µM (active) | – |
| Cc1ccc2[nH]c3c(N4CCc5ccccc5C4)ncnc3c2c1 | – | -19.7% [at 2.29 µM] (inactive) |
| Cc1ccc(SCCNC(=O)c2ccc(C)c(S(=O)(=O)Nc3ccccc3C)c2)cc1 | 0.631 µM (active) | – |
| CC(C)(C)NC[C@H](O)COc1cccc2[nH]c(=O)[nH]c12 | inactive | – |

| SMILES | AC50 | activity, negative = inhibition |
| --- | --- | --- |
| CCCCCCCCCCCCCCCCCCNC(=O)OC[C@@H](COP(=O)([O-])OCC[n+]1ccsc1)OC | inactive | – |
| NC(=O)[C@H]1CC2(CC(c3cccc(NC(=O)c4ccccc4)c3)=NO2)CN1C(=O)[C@H]1CCC(=O)N1 (stereo not given in full) | inactive | – |
| Cc1noc(C)c1-c1cncnc1Nc1ccccc1 | 3.16 µM (active) | – |
| CCCOc1ccc(C(=O)NNC(=S)NC(=O)CC)cc1 | – | -8.65% [at 2.29 µM] (inactive) |
| CCCCCc1nnc(NC(=O)C(=O)OCC)s1 | – | 1.6% [at 2.29 µM] (inactive) |
| CCOc1cc(C2CC(=O)c3c(ccc4ccccc34)N2)ccc1O (stereo not given) | 10 µM (active) | – |
| COC(=O)C/C=C\[C@@H](C)[C@@H]1C=C[C@H](OC(C)=O)[C@H](COC(C)=O)O1 | – | -23.4% [at 11.4 µM] (inactive) |
| Cc1nc2c(O)cccc2c(=O)[nH]1 | inactive | – |
| COc1nc(OCCNC(C)=O)nc(N(C)C)n1 | – | 4.84% [at 2.29 µM] (inactive) |
| COc1cccc(/C(O)=C2/C(=O)C(=O)N(c3cc(C)on3)C2c2cccs2)c1 (stereo not given) | 28.2 µM (active) | – |
| CCc1ccc(N/C(SCc2ccccc2C)=C(/C#N)C(=O)NCc2ccco2)cc1 | 6.31 µM (active) | – |
| COc1ccccc1-c1cc(C(F)(F)F)nc(S(=O)(=O)CCCC(=O)NC(C)C)n1 | 12.6 µM (active) | – |
| Cc1ccc(Cl)cc1N1CCN(S(=O)(=O)c2ccc3c(c2)OCCO3)CC1 | inactive | – |
| O=C(Nc1cccc(NC(=O)N2CCN(c3ccccc3)CC2)c1)N1CCN(c2ccccc2)CC1 | 6.31 µM (active) | – |
| COc1ccc(C(=O)N2CCCCC2)cc1S(=O)(=O)Nc1ccccc1 | 12.6 µM (active) | – |
| COC(=O)[C@H](CCSC)NC(=O)NCc1ccccc1F | 15.8 µM (active) | – |
| CCCC(=O)Nc1c(C)n[nH]c1C | inactive | – |
| CC(C)NC(=O)N1CC[C@@]2(CCCN(S(C)(=O)=O)C2)C1 | inactive | – |
| O=C(c1ccccc1)N(Cc1ccco1)C1CCS(=O)(=O)C1 (stereo not given) | inactive | – |
| CCCCN1CCC(n2c(=O)[nH]c3ccccc32)CC1 | inactive | – |
| C=CCn1c(SC(C)C(=O)NCc2ccc3c(c2)OCO3)nc2scc(-c3ccccc3)c2c1=O (stereo not given) | 0.562 µM (active) | – |
| COc1ccc(-n2c(=O)c(-c3cn(C)c4ccccc34)nc3cncnc32)cc1 | 20 µM (active) | – |
| COCCn1c(=O)c(CCc2ccccc2)nc2cnc(N(C)C)nc21 | 15.8 µM (active) | – |
| CCc1nc(SCC(=O)NNC(=O)C2CCCCC2)c2ccccc2n1 | inactive | – |

| SMILES | AC50 | activity, negative = inhibition |
| --- | --- | --- |
| CC(C)CNC(=O)c1nc(-c2ccccc2)n(-c2ccccc2)n1 | inactive | – |
| CCCCCC1=C2CNC(C)(C(=O)OC)C=C2C(C)C1=O (stereo not given) | 12.6 µM (active) | – |
| CC(C)=CCC1=C(OCC(=O)O)C(=O)c2ccccc2C1=O | – | -24.9% [at 11.4 µM] (inactive) |
| CC(C)NC(=O)N1CCC2(CC1)CCN(C(=O)c1ccco1)CC2 | inactive | – |
| COCC(C)NCc1cccc([N+](=O)[O-])c1 (stereo not given) | inactive | – |
| CCCCCC1=C2CNC(CCC)(C(=O)OC)C=C2C(C)C1=O (stereo not given) | 20 µM (active) | – |
| O=C(Nc1ccccc1)N1CCC2(CCNCC2)CC1 | inactive | – |
| C=CC[C@@H]1C=C[C@@H](O/N=C(/C)CCC(=O)OC[C@@H]2O[C@H](C#Cc3ccccc3)C=C[C@@H]2Oc2ccc(C)cc2)[C@@H](CO)O1 | 5.01 µM (active) | – |
| COc1ccc(Cc2nnc(NC(=O)Cn3cnc4c3c(=O)n(C)c(=O)n4C)s2)cc1OC | – | 4.73% [at 2.29 µM] (inactive) |
| Cc1ccc(NC(=S)Nc2nc(CC(=O)Nc3ccccc3)cs2)cc1 | 6.31 µM (active) | – |
| Cc1c(C(=O)NN2CCOCC2)nn(-c2ccc(Cl)cc2Cl)c1-c1ccc(I)cc1 | inactive | – |
| CCn1ccc(C(=O)NC2C(=O)N3C(C(=O)O)=C(C)CSC23)n1 (stereo not given) | inactive | – |
| COc1ccc(C(=O)NN)cc1COc1ccc(Br)cc1 | 1.26 µM (active) | – |
| O=C(ON=C1CCN(S(=O)(=O)c2ccccc2)CC1)c1ccccc1 | inactive | – |
| CCOc1[nH]n(-c2ccc(Cl)cc2)c(=O)c1C=Nc1ccc(Cl)cc1 | inactive | – |
| Cn1c(=O)oc2cc(S(=O)(=O)NCCC(=O)N3CC=C(c4ccccc4)CC3)ccc21 | 12.6 µM (active) | – |
| CCCCN(C)Cc1c(C)[nH]c2ccc(Cl)cc2c1=O | inactive | – |
| CCN(CC(=O)Nc1ccc2c(c1)OCCO2)C(=O)c1cccc(S(=O)(=O)N2CCOCC2)c1 | – | -20.1% [at 11.4 µM] (inactive) |
| CNC(=O)COC(=O)c1cc2c(C)nn(-c3ccc(F)cc3)c2s1 | inactive | – |
| COc1ccccc1N1CCN(CCCCNS(=O)(=O)c2cccc3c(N(C)C)cccc23)CC1 | 2.51 µM (active) | – |
| CCC1(C)Cc2c(sc3nnn(CC(=O)Nc4cccc5ccccc45)c(=O)c23)CO1 (stereo not given) | 10 µM (active) | – |
| COC(=O)CC1C(=O)NCCN1C(=O)Nc1ccc(Cl)cc1 (stereo not given) | inactive | – |
| COc1ccc(-c2cc(C3CCN(c4ccc(C(C)=O)cc4[N+](=O)[O-])CC3)[nH]n2)cc1 | 4.47 µM (active) | – |
| CN1CCCC[C@@H]1CCN1CCCCC1 | – | -2.94% [at 11.4 µM] (inactive) |

| SMILES | AC50 | activity, negative = inhibition |
| --- | --- | --- |
| COc1ccc(C(=O)N2CCC3(CCCN(Cc4ccncc4)C3)CC2)cc1 | 7.94 µM (active) | – |
| CCn1c(=O)c2c(nc3n2CCS3)n(C)c1=O | inactive | – |
| Cn1c(=O)n(C)c2cc(S(=O)(=O)O)ccc21 | inactive | – |
| CCOc1ccc(/C(O)=C2\C(=O)C(=O)N(CCOCCO)C2c2ccccc2OC)cc1 (stereo not given) | inactive | – |
| Cc1cc(NC(=O)c2ccc(S(=O)(=O)Nc3ccccc3)cc2)no1 | – | 2.51% [at 2.29 µM] (inactive) |
| CCN(CC)c1ccc(N2C(=O)/C(=C\c3cccnc3)SC2=S)cc1 | – | -14.7% [at 2.29 µM] (inactive) |
| c1ccc(CCSc2nccn2-c2ccccc2)cc1 | 14.1 µM (active) | – |
| CCOc1ccc2c(c1)nc(SCC(=O)c1ccc(Br)s1)n2C | 6.31 µM (active) | – |
| Cn1c(SCc2nnc(-c3ccc(F)cc3)o2)nnc1C1COc2ccccc2O1 (stereo not given) | 14.1 µM (active) | – |
| COc1ccc(-c2nc3ccccc3c(=O)n2N)cc1 | – | -5.9% [at 11.4 µM] (inactive) |
| Cc1noc(C)c1-c1cc(NCc2ccccc2)ncn1 | inactive | – |
| COc1cccc(-c2cc(NCc3ccc(OC)cc3OC)ncn2)c1 | 2.51 µM (active) | – |
| COC(=O)C1=C(C)NC(=O)NC1c1ccsc1 (stereo not given) | inactive | – |
| O=C(c1cnccn1)N1CCC2(CCCN(c3cccc(-c4ccccc4)c3)C2)CC1 | 2 µM (active) | – |
| O=C1CCC(c2ccccc2)(c2ccccc2)CC1 | – | 10.5% [at 11.4 µM] (inactive) |
| CCN1CCN(c2nc(C)c3c(n2)CCCC3=O)CC1 | inactive | – |
| Cc1ccc(-n2ncc3c2ncn2nc(-c4ccco4)nc32)c(C)c1 | inactive | – |
| S=c1[nH]nc(CSCc2ccccc2Cl)n1-c1ccccc1 | 7.94 µM (active) | – |
| COc1ccccc1C1(CC(=O)Nc2nccs2)CCOC(C(C)C)C1 (stereo not given) | 6.31 µM (active) | – |
| CC(=O)O[C@@H](C)C[N+](C)(C)C | inactive | – |
| O=C(NNC(=O)c1cc(-c2ccc(Cl)c(Cl)c2)nc2ccccc12)Nc1ccccc1 | – | -6.22% [at 2.29 µM] (inactive) |
| CC(C(=O)Nc1ccccc1Sc1ccccc1)N(c1ccccc1)S(C)(=O)=O (stereo not given) | 5.01 µM (active) | – |
| CCc1ccc(/C=C\C(=O)N2CCc3ccccc3C2)cc1 | inactive | – |
